# Experimental data published in PubChem BioAssay (NCI).
# About 83,000 compounds went through this panel and 20% of them were active in at least one assay; those are over-represented in the sample as a whole.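 Assay: single dose, 48 h. Readout: percent growth (0 = no net growth; negative = cell death). Active: <10.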 Values without a mark were called inactive. Calls of active or inactive are those of the source.
# System: SW-620 colon
# Test: NCI-60 one-dose screen, 48 h (100 = growth as untreated, 0 = no growth, -100 = all killed)
# Details: 10 µM
row,SMILES,growth
1,CCOC(=O)Nc1ccc2c(c1)C(=O)N(CCOC)c1ccccc1O2,32%
2,COc1ccc(Nc2ccnc(N3CCN(c4ccnc5cc(Cl)ccc45)CC3)n2)cc1,7.57% (active)
3,O=C(c1ccccc1)C(Nc1ccccc1)c1ccccc1 (stereo not given),97.6%
4,Cc1ccc(/C=C2\CN(Cc3cn(CCNc4ccnc5cc(Cl)ccc45)nn3)C/C(=C\c3ccc(C)cc3)C2=O)cc1,-63.6% (active)
5,C[C@]12CC[C@H]3[C@@H](CC=C4C[C@@H](O)CC[C@@]43C)[C@@H]1CC[C@@H]2C(=O)C/C=N/O,102%
6,Cc1ccccc1[P+](Cc1ccccc1)(c1ccccc1)c1ccccc1,30%
7,COc1ccccc1Cn1cc2c(c1-c1ccccc1)CCc1cnoc1-2,16.8%
8,Clc1cc(Cl)c(OCCCCCCN2CCNCC2)c(Cl)c1,-44% (active)
9,Cc1c(C(=O)N[C@H](CO)Cc2ccccc2)[nH]c2ccc(Cl)cc2c1=O,101%
10,CC(C)C(C)C(N)C(=O)O (stereo not given),110%
11,CCn1nc(-c2ccccn2)c2cccnc2c1=S,79.4%
12,COc1cc(CSc2nc3ccc(Cl)cc3c(=O)n2Cc2ccccc2)cc(OC)c1OC,28.7%
13,C[C@H](NC(=O)[C@@H]1CSSC[C@@H](NC(=O)Cc2nc3ccccc3cc2O)C(=O)NCC(=O)N1C)c1ccccc1,94%
14,CCOC(=O)[C@@H](Cc1ccccc1)NC(=O)c1[nH]c2ccc(Cl)cc2c(=O)c1C,96.3%
15,O=C(Nc1cccc(Cl)c1)OCC(COC(=O)Nc1cccc(Cl)c1)(COC(=O)Nc1cccc(Cl)c1)[N+](=O)[O-],45.6%
